Reference: PubChem BioAssay AID2501 (Southern Research Specialized Biocontainment Screening …, 2010)
In all, about 2,200 compounds went through this assay and about 1,200 (55%) were called active. So high a share suggests a set chosen from earlier hits. The list shows a part of the results. Unmarked numbers belong to inactive results. The limit is not given here; nearly all actives have IC50 up to about 92 µM.

assay: counter assay for TAg ATPase ADP read-out – biochemical, ADP-Hunter, fluorescence, counter-screen (AID 2501); conditions: series mostly up to 100 µM; inhibition: at the top concentration;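 also: purified T antigen ATPase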;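 as to inhibition: 0% = enzyme with vehicle and 100% = reference inhibitor wells; higher means more inhibition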

Q: For `O=C(NO)c1ccc(C(=O)N(C2CCCCC2)C2CCCCC2)cc1`, which “inhibition” value is on record?
A: Its value is 18.3%.

Q: With `CCc1cc(C(=O)N/N=C/c2ccc(O)cc2)c2ccccc2n1` as the compound, how does the IC50 read?
A: The IC50 was 2.69 µM (active).

Q: For `CCOC(=O)C1CCCN(C(=O)Cn2sc3nc(C)cc(C)c3c2=O)C1` (stereo unspecified), which “inhibition” value is on record?
A: The value was 20.5%.

Q: With `CC(=O)c1ccc2c3c(cccc13)C(=O)N(c1c(C)nn(C)c1C)C2=O` as the compound, how does the “inhibition” value read?
A: Its value is -5.47%.

Q: With `O=c1[nH]c(=S)[nH]c2[nH]c(=S)[nH]c12` as the compound, how does the IC50 read?
A: The IC50 was 52.7 µM (active).

Q: With `CCN(CC)c1ccc(NC(=S)NC(=O)C2CCC2)cc1` as the compound, how does the IC50 read?
A: The IC50 was 7.07 µM (active).

Q: With `Nc1ccc(O)c2ccccc12` as the compound, how does the “inhibition” value read?
A: The value was 5.37%.

Q: For `CCC(C)N(C(=O)COC(=O)/C=C/c1ccc(O)c(OC)c1)C1CCS(=O)(=O)C1` (stereo unspecified), which IC50 is on record?
A: Its IC50 is 19 µM (active).

Q: For `Cc1c(N=C2C=C(Br)C(=O)C(Br)=C2)c(=O)n(-c2ccccc2)n1C`, which IC50 is on record?
A: Its IC50 is 50.9 µM (active).

Q: With `CCN(CC)CCCCN1c2ccccc2Sc2ccccc21` as the compound, how does the IC50 read?
A: Its IC50 is 6.81 µM (active).

Q: With `O=C(O)COc1ccccc1C(Nc1cccnc1)c1cc(Cl)c2cccnc2c1O` (stereo unspecified) as the compound, how does the “inhibition” value read?
A: The value was 17%.

Q: For `Cc1cccc(C(=O)NCC(=O)OCC(=O)c2ccc(Cl)s2)c1`, which “inhibition” value is on record?
A: The value was -37%.

Q: Which IC50 does the source give for `COc1cc(/C=N/Nc2nc(N3CCCC3)nc(N3CCCC3)n2)ccc1O` here?
A: Its IC50 is 6.61 µM (active).

Q: With `O=S(=O)(O)c1cccc2cccc(Nc3ccccc3)c12` as the compound, how does the IC50 read?
A: Its IC50 is 19.5 µM (active).

Q: For `Nc1cccc2nsnc12`, which IC50 is on record?
A: The IC50 was 11 µM (active).

Q: With `Oc1ccc(/C=N/Nc2cc(N3CCCC3)nc(N3CCCC3)n2)cc1O` as the compound, how does the IC50 read?
A: The IC50 was 31.9 µM (active).

Q: Which IC50 does the source give for `COc1cc([N+](=O)[O-])ccc1NC(=O)Oc1ccc(NC(C)=O)cc1` here?
A: Its IC50 is 4.33 µM (active).

Q: With `COc1cccc(C2C([N+](=O)[O-])=C(N)Oc3cc(C)oc(=O)c32)c1` (stereo unspecified) as the compound, how does the “inhibition” value read?
A: The value was -29.3%.

Q: For `CCN(CC)c1ccc(NC(=O)CCNS(=O)(=O)c2ccc3c(c2)CCC(=O)N3)c(C)c1`, which IC50 is on record?
A: The IC50 was 7.36 µM (active).

Q: Which IC50 does the source give for `NC(=S)N=Nc1ccc(NN=C(N)N)cc1` here?
A: Its IC50 is 6.85 µM (active).

Q: With `Cc1nonc1C1CCCN1C(=O)c1cc(COc2ccc(F)cc2F)on1` (stereo unspecified) as the compound, how does the “inhibition” value read?
A: Its value is -6.07%.

Q: For `CCOc1cc(/C=C2\N=C3CCCCCN3C2=O)ccc1O`, which IC50 is on record?
A: Its IC50 is 5.66 µM (active).

Q: With `CNc1nc(C)nc(-n2nc(C)cc2C)n1` as the compound, how does the “inhibition” value read?
A: Its value is 15.3%.

Q: For `CCC(=Nc1ccccc1O)C1=C(O)CC(c2ccccc2)CC1=O` (stereo unspecified), which IC50 is on record?
A: Its IC50 is 8.32 µM (active).

Q: Which “inhibition” value does the source give for `Cc1nnc(NC(=O)c2cc(-c3ccco3)nc3ccccc23)s1` here?
A: The value was -14.3%.

Q: With `CC(=O)N(C1=C(Cl)C(=O)c2ccccc2C1=O)c1ccc(C(=O)O)cc1` as the compound, how does the “inhibition” value read?
A: The value was 13.6% [at 50 µM].

Q: For `CCOC(=O)c1c(C)c(C(=O)Nc2ccc(N(C)C)cc2)c(C)n1CC`, which IC50 is on record?
A: Its IC50 is 10.6 µM (active).

Q: With `Cc1ccc(-c2nc(CN(Cc3cnn(C)c3)C(C)C)c(C)o2)o1` as the compound, how does the “inhibition” value read?
A: Its value is -4.39%.

Q: Which IC50 does the source give for `CCOc1ccc(/C=N/NC(=O)CSc2ccccn2)cc1O` here?
A: Its IC50 is 2.66 µM (active).

Q: For `CC(C)=CCc1c(O)c(CC=C(C)C)c2c(c1O)-c1cc(O)c(O)cc1CC2`, which “inhibition” value is on record?
A: The value was 9.25%.

Q: Which IC50 does the source give for `CCNc1nc(NCC)nc(N/N=C/c2ccc(O)c(OC)c2)n1` here?
A: The IC50 was 5.21 µM (active).

Q: Which “inhibition” value does the source give for `C=C(CC)C(=O)c1ccc(OCC(=O)O)c(Cl)c1Cl` here?
A: The value was 2.1%.

Q: With `O=c1oc2c3c4c(cc2s1)CCCN4CCC3` as the compound, how does the “inhibition” value read?
A: Its value is 17.1%.

Q: With `CCC[C@@H]1CCCO[C@@](C(=O)NCc2ccc(S(C)(=O)=O)cc2)(C(F)(F)F)C1` as the compound, how does the “inhibition” value read?
A: Its value is 8.24%.

Q: Which “inhibition” value does the source give for `CCC(C)[C@H](N)c1nnc(SCC(=O)Nc2cccc(Cl)c2)o1` (stereo partly specified) here?
A: The value was -16.3%.

Q: For `O=C(Nc1ccc2[nH]c(=O)[nH]c2c1)c1cccc([N+](=O)[O-])c1`, which “inhibition” value is on record?
A: Its value is -12.8%.

Q: For `Cc1ccc(/C=N\NC(=O)COc2ccc(C)cc2[N+](=O)[O-])cc1`, which IC50 is on record?
A: The IC50 was 23.3 µM (active).

Q: With `COc1cc(-c2csc(C)n2)ccc1O` as the compound, how does the IC50 read?
A: Its IC50 is 3.58 µM (active).

Q: With `O=C1CCN(Cc2ccc(O)cc2)CCN1[C@H](CO)Cc1ccccc1` as the compound, how does the “inhibition” value read?
A: Its value is -10.6%.

Q: With `COc1ccc2[nH]c3c(=O)n(CCCCC(=O)NCCN4CCCC4)c(=S)[nH]c3c2c1` as the compound, how does the IC50 read?
A: The IC50 was 6.28 µM (active).

Q: Which IC50 does the source give for `CCOC(=O)C1=C(O)/C(=C\c2ccc(O)c(OCC)c2)N=C1C` here?
A: Its IC50 is 9.47 µM (active).

Q: Which IC50 does the source give for `CCOc1ccc(/C=N/n2nnnc2N)cc1O` here?
A: Its IC50 is 3.62 µM (active).

Q: For `COc1cc(/C=C2\SC(=S)N(NC(=O)c3cccnc3)C2=O)ccc1O`, which IC50 is on record?
A: The IC50 was 6.17 µM (active).

Q: Which “inhibition” value does the source give for `COc1ccc(CC(=O)n2[nH]c(=O)ccc2=O)cc1OC` here?
A: The value was -3.65%.

Q: With `CN1c2ccc(C=O)c3c(C=O)ccc(c23)N(C)C1(C)C` as the compound, how does the IC50 read?
A: The IC50 was 17.5 µM (active).

Q: For `CNC(=S)N1CCN(c2ccc(OC)cc2)CC1`, which IC50 is on record?
A: The IC50 was 8.87 µM (active).

Q: Which “inhibition” value does the source give for `O=S(=O)(Nc1cccc(C(F)(F)F)c1)c1cnc[nH]1` here?
A: Its value is 10.2%.

Q: With `O=C(O)c1cc(-c2ccco2)nc2ccc(Br)cc12` as the compound, how does the “inhibition” value read?
A: Its value is 13.5%.

Q: For `O=C1CCCC2=C1Sc1ccccc1N2`, which IC50 is on record?
A: The IC50 was 7.55 µM (active).

Q: For `N#CC1=C(N)n2c(s/c(=C\c3ccco3)c2=O)=C(C#N)C1c1ccco1` (stereo unspecified), which “inhibition” value is on record?
A: The value was 5.17%.

Q: For `COc1cc([N+](=O)[O-])cc(/C=N/NC(=O)CC#N)c1O`, which “inhibition” value is on record?
A: The value was -12.9%.

Q: Which “inhibition” value does the source give for `COc1ccc(/C=C2\C(=O)ON=C2c2ccccc2)cc1` here?
A: Its value is 14.8%.

Q: Which “inhibition” value does the source give for `O=C(OCC1O[C@@H](OC(=O)c2cc(O)c(O)c(O)c2)[C@@H](OC(=O)c2cc(O)c(O)c(O)c2)[C@@H](OC(=O)c2cc(O)c(O)c(O)c2)[C@@H]1OC(=O)c1cc(O)c(O)c(O)c1)c1cc(O)c(O)c(O)c1` (stereo partly specified) here?
A: Its value is 5.82%.

Q: Which IC50 does the source give for `CCOc1ccccc1NC(=S)N1CCN(c2ccc(O)cc2)CC1` here?
A: The IC50 was 6.75 µM (active).

Q: With `O=C1NC(=S)CN1c1ccccc1` as the compound, how does the “inhibition” value read?
A: The value was 11.1%.

Q: For `COC(=O)c1ccccc1-n1c(C)nc(=O)c(-c2ccccc2)c1C`, which “inhibition” value is on record?
A: Its value is 10.8%.
